pPAFAH inh: inhibitors of human plasma PAF acetylhydrolase (pPAFAH); recombinant pPAFAH, FP-rhodamine probe fluorescence polarization; inhibition, % at 3.39 µM; hit rate 1.5% among 330,000; AID 463082;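 active = inhibition above the mean inhibition across the screen plus 3 SD, cut at about 25% in these data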;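 also: inhibitors block binding of the rhodamine activity-based probe so polarization drops; 0% = enzyme with DMSO and 100% = wells lacking pPAFAH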
PAFAH1B2 FP inh: PAFAH1B2 (human) inhibition. inhibition, % at 3.39 µM. hit rate 1.2% among 340,000. AID 492953. recombinant PAFAH1B2, FP-rhodamine activity probe, fluorescence polarization;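 active = inhibition above the mean of all tested compounds plus 3 SD, cut at about 24% in these data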;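 also: 0% = enzyme with DMSO and 100% = wells lacking PAFAH1B2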
Target sequence (P68402 whole entry, looked up): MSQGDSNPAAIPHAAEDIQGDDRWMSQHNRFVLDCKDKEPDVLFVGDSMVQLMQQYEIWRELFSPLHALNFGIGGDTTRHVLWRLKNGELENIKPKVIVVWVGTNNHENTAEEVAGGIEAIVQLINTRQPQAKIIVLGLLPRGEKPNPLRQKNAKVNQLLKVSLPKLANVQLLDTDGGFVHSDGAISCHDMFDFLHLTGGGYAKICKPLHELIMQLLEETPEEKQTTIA
Fam108B counter: counter-screen for RBBP9 inhibitors: inhibitors of mouse Fam108B; recombinant Fam108B, FP-Rh probe fluorescence polarization; inhibition, % at 9.51 µM; hit rate 0.33% among 300,000; AID 1947;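 active = inhibition above the screen mean inhibition plus 3 SD, computed separately per campaign, cut at about 18% in these data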;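 also: inhibitors lower polarization as less probe binds the enzyme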
PAFAH2 inh: PAFAH2 (human) inhibition; Q99487; recombinant PAFAH2, FP-rhodamine activity probe, fluorescence polarization; inhibition, % at 3.39 µM; hit rate 0.99% among 340,000; AID 492956;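 active = inhibition above the mean over all tested compounds plus 3 SD, cut at about 30% in these data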;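 also: inhibitors block probe labeling of enzyme so polarization drops; 0% = enzyme with DMSO and 100% = wells lacking PAFAH2 protein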
PAFAH1B3 FP inh: blocks human PAF acetylhydrolase 1B catalytic subunit 3; Q15102; recombinant PAFAH1B3, FP-rhodamine probe, fluorescence polarization; inhibition, % at 3.39 µM; hit rate 0.28% among 340,000; AID 492972;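 active = inhibition above the screen-wide average of all tested compounds plus 3 SD, cut at about 25% in these data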;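 also: 0% = enzyme with DMSO only and 100% = wells lacking PAFAH1B3 protein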
Target sequence (Q15102 whole entry, looked up): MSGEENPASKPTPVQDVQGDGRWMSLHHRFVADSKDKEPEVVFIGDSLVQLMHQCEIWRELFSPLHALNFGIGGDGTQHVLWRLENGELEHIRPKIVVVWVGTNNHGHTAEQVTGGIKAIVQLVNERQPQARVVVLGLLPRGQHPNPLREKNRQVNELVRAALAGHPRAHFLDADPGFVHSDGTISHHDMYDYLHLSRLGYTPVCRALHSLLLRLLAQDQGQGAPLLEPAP
PME-1 primary: blocks human protein phosphatase methylesterase 1. recombinant PME-1, FP-Rh probe fluorescence polarization. Q9Y570. inhibition, % at 5.9 µM. hit rate 0.53% among 320,000;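 active = inhibition above the campaign mean of all compounds plus 3 SD, cut at about 26% in these data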;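 also: competitive labeling of PME-1 active site by serine hydrolase directed probe; 0% = PME-1 with DMSO and 100% = wells lacking PME-1 enzyme; inhibitors block probe labeling so polarization falls and inhibition rises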
* = called active by the depositor; . = not tested or not shown. An excerpt weighted towards active compounds, which were near 2.9% of everything screened.

SMILES	pPAFAH inh	PAFAH1B2 FP inh	Fam108B counter	PAFAH2 inh	PAFAH1B3 FP inh	PME-1 primary
O=C(CSc1cn[nH]n1)Nc1nc2ccccc2s1	1	-1	-4	9	13	-3
COc1ccccc1NC(=S)NCCSc1ccc(Cl)cc1	5	7	0	-2	15	9
CC1CCCC(NC(=O)COC(=O)Cc2ccc(Br)cc2)C1C (stereo not given)	25*	.	1	.	.	-2
CN(C)/C=C(\C=O)c1onc(-c2ccccc2Cl)c1C#N	4	-2	3	33*	3	10
Cc1ccc2nc(=O)c(NNc3ccccc3)cnc2c1	1	-3	4	-1	2	41*
Cc1cc([N+](=O)[O-])ccc1-c1ccc(C2Nc3ccccc3C(=O)N2O)o1 (stereo not given)	10	0	-1	-1	9	37*
O=C(Nc1ccc2c(c1)N(S(=O)(=O)c1cccs1)CCC2)c1c(F)cccc1Cl	9	-6	-12	-12	-8	-4
CCC(C)Sc1nc(O)cc(=O)[nH]1 (stereo not given)	7	7	-2	10	8	0
O=C(NC(=S)Nc1ccc2nc[nH]c2c1)c1ccccc1	2	3	-2	0	3	-2
CNC(=O)COC(=O)c1ccc2c(c1)S(=O)(=O)c1ccccc1C2=O	5	2	2	-15	13	-3
O=C(COc1coc(CN2CCc3ccccc32)cc1=O)NCCc1ccccc1	4	28*	2	1	5	1
Cc1ccc(S(=O)(=O)N2CCCCC2)cc1C(=O)OC(C)C(=O)NC1CCCCC1C (stereo not given)	.	-4	.	3	4	.
O=S(=O)(Nc1ccc(Nc2ccccc2)cc1)c1ccc(F)cc1	26*	6	4	11	7	1
O=C(C1CCCCC1)N1CCC(c2nc3c(nnn3Cc3ccccc3Cl)c(=O)[nH]2)CC1	.	4	.	5	1	.
N#Cc1ccc(S(=O)(=O)N2CCc3[nH]c4ccc(F)cc4c3C2)cc1	13	38*	-4	8	5	12
CC(OC(=O)c1ccc([N+](=O)[O-])s1)C(=O)Nc1ncc(Cl)cc1Cl (stereo not given)	26*	17	3	30*	30*	-8
COCCNC(=O)c1onc(CSc2ccc(Cl)cc2)c1C(=O)O	4	28*	0	10	6	1
C[C@H]1CN([C@@H](C)CO)C(=O)c2cc(NS(=O)(=O)c3ccc(F)cc3)ccc2O[C@H]1CN(C)S(=O)(=O)c1cn(C)cn1	28*	7	.	1	7	.
COc1ccc(Sc2ccc(/C=C3\C(=O)NN(c4ccccc4)C3=O)o2)cc1	29*	42*	9	34*	15	10
O=C([C@@H]1CCCN1C(=O)c1cccs1)N1CCN(S(=O)(=O)c2cccc(F)c2)CC1	2	12	.	-3	4	1
Nc1ncc(Br)cc1S(=O)(=O)NCCC(=O)NCCc1ccc(Cl)cc1	5	26*	3	2	2	1
Cc1ccc(SCCC(=O)Nc2ccccc2Br)cc1	3	26*	1	2	8	3
ClC(/C=N/n1cnnc1)=C/c1ccccc1	2	4	0	11	6	3
O=C(Cc1ccc(Br)cc1)NCCc1ccc(Cl)cc1Cl	0	27*	-3	-4	-2	3
COc1ccc(NS(=O)(=O)c2cccc(C(=O)N3CCCC(C)C3)c2)cc1 (stereo not given)	25*	4	3	4	4	-1
SMILES	pPAFAH inh	PAFAH1B2 FP inh	Fam108B counter	PAFAH2 inh	PAFAH1B3 FP inh	PME-1 primary
COc1cccc(/C=N/NC(=O)C(=O)Nc2ccccc2OC(F)(F)C(F)F)c1O	12	5	8	35*	27*	-8
Cc1ccc(C(=O)N2CCN(S(=O)(=O)c3ccc(C(C)C)cc3)CC2)s1	2	-2	1	2	3	4
CCOc1ccccc1N1CC(C(=O)Nc2cccc(S(=O)(=O)N3CCCCC3)c2)CC1=O (stereo not given)	3	2	0	3	-1	8
CC(C)(C)NC(=O)CN(CCN1CCOCC1)C(=O)CNS(=O)(=O)c1ccc(Cl)cc1	4	7	-9	0	-5	-1
COC(=O)[C@@H](Cc1ccccc1)NC(=O)Cn1cc(C)c(=O)[nH]c1=O	.	2	.	-4	8	.
COc1cccc(Nc2nc3ccccc3nc2NS(=O)(=O)c2cccs2)c1	32*	11	6	8	-1	20
C/C(=N/NC(=O)c1cc2ccccc2cc1O)c1ccco1	40*	5	7	-7	15	0
O=C1C(=O)N(c2ccc(O)cc2)C(c2ccccc2[N+](=O)[O-])/C1=C(\O)c1ccccc1 (stereo not given)	-1	9	-2	-6	5	3
Cc1cccc(OCc2nc(C#N)c(NCc3ccc4c(c3)OCO4)o2)c1	0	7	2	3	2	-6
Cc1ccc(-c2c(C(=O)Nc3ccccc3C)c(C)[nH]c(=S)c2C#N)o1	27*	.	4	.	.	0
COc1cc(C(=O)Oc2ccc(Br)cc2C(=S)N2CCOCC2)cc(OC)c1OC	12	1	-1	7	11	-1
NC(=O)NC(=O)COC(=O)c1cccc(S(=O)(=O)N2CCCCCC2)c1	-4	27*	0	-1	2	2
CCn1c(CSc2nc3ccccc3s2)nnc1SCC(=O)c1ccc(Cl)cc1	12	4	3	2	7	-6
CN(CC(=O)Nc1ccccc1C(F)(F)F)C(=O)c1cc(-c2cccs2)nn1-c1ccccc1	3	3	0	-3	10	0
COC(=O)C1=C(O)/C(=C\c2ccc(OCC(=O)Nc3ccc(OC)cc3)cc2)N=C1C	3	4	-2	3	3	-5
Nc1nnc(SCC(=O)NNC(=O)c2ccc(F)cc2)s1	2	1	.	5	0	5
COc1cc2c(c(OC)c1OC)C(=O)C(=Cc1ccccc1)O2	.	-2	.	0	0	.
CCOC(=O)COc1ccccc1/C=N\NC(=O)c1cc2c(ccc3ccccc32)o1	.	-26	.	-69	-34	.
O=C(N/N=C/c1c(O)ccc2ccccc12)c1ccc(Br)o1	29*	12	1	14	35*	2
Cc1cc(/C=C2/C(=N)N3C(c4ccccc4)=CSC3=NC2=O)c(C)n1-c1ccc(Cl)cc1	.	-2	.	0	-7	.
Cc1nc2ccccc2n1CCOc1ccc([N+](=O)[O-])cc1	30*	6	-1	-3	8	-1
Cc1cccc(NS(=O)(=O)c2ccc(OCC(=O)N3CCCC3)cc2)c1	34*	10	-2	7	8	6
CN(C(=O)c1cc(-c2ccccc2)on1)C1CCCCC1	-9	-3	-2	-3	4	-5
C=C(C)COc1ccc2c(C)c(CC(=O)N3C[C@H]4C[C@@H](C3)c3cccc(=O)n3C4)c(=O)oc2c1	5	4	-4	5	4	-5

Assay outcomes from PubChem BioAssay.
